Bioassay records deposited in PubChem BioAssay by National Center for Advancing Translational Sciences (NCATS).
Only some compounds are listed: those with a hit (about 5% of all), similar ones and a draw of the others.
HCMV inh: qHTS Assay for inhibitors of the human cytomegalovirus (HCMV); activity change, negative = inhibition, % at 57.5 µM; AID 1259415, 2018; HFF cells, HCMV-luciferase reporter, 72 h; hits give low values; 410,000 compounds, 4.5% hits; in the data active means activity change below about -60%; inconclusive means no clear call, values can overlap the other calls; inactive means above about -39%
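Inhibition of viral replication was scored as loss of reporter luminescence in HFFs infected with HCMV-luciferase (MOI 1 PFU/cell) for 72 h; compounds tested at 2 doses, normalized to buffer and Salinomycin controls.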
TbPYK inhibitor: qHTS of Trypanosoma Brucei Inhibitors. AID 624173, 2012. TbPYK enzyme, Kinase-Glo Plus ATP luminescence, 45 min. 410,000 compounds, 0.12% hits. Potency, µM (highest dose often 76.8 µM), for the others: at the highest dose activity, negative = inhibition, hits mostly inhibitors. pyruvate kinase (Trypanosoma brucei), Q57TT1; further: potency means the concentration at half of the fitted maximal effect; nearly all actives have a fitted effect of over 50% in size
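TbPYK + substrate in 50 mM TEA pH 7.2, 100 mM KCl, 10 mM MgCl2, 0.05% BSA, 0.01% Tween-20; cpd pinned; ADP 130 uM final; 45 min RT; Kinase-Glo Plus 10 min; luminescence endpoint.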
Vaccinia mCherry: qHTS for Stage-Specific Inhibitors of Vaccinia Orthopoxvirus: mCherry Reporter Primary qHTS; Potency, µM (doses to about 36.5 µM), for inactives: at the top dose activity change, negative = inhibition, actives largely listed as inhibitors; Vaccinia virus mCherry reporter infection, fluorescence; 310,000 compounds, 0.63% hits; calls by dose curve; tested in A549 cells; further: potency means the concentration at half of the fitted maximal effect; nearly all actives have a fitted effect of over 35% in size
LmPK inhibitor: qHTS Assay for Inhibitors of Leishmania Mexicana Pyruvate Kinase (LmPK) | purified LmPK, Kinase-Glo ATP luminescence, 1 h | Potency, µM (highest dose often 57.5 µM), for inactives: at the top dose activity change, negative = inhibition, most hits filed as inhibitors | 290,000 compounds, 0.37% hits | AID 1721, 2009; further: potency means the concentration at half of the fitted maximal effect
Target sequence (Q27686 whole entry, looked up): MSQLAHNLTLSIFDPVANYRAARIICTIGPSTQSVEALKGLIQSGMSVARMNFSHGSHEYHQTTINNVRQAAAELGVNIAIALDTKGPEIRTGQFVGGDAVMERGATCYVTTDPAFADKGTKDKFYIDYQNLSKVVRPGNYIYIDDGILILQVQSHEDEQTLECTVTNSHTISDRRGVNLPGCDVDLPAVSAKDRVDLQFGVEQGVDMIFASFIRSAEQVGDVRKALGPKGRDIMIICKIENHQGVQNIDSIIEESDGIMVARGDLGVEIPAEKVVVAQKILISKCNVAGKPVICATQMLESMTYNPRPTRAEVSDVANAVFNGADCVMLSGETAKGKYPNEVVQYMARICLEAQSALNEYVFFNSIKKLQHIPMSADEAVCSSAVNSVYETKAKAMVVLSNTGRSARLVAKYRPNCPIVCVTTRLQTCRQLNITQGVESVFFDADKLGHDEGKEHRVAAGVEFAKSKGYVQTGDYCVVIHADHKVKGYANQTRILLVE
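In 50 mM imidazole pH 7.2 with 7 mM MgCl2, LmPK (0.1 nM) turned over PEP (0.5 mM) and ADP (0.1 mM) for 1 h at room temperature. Luciferase read-out of ATP.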
VACV Venus inh: qHTS for Stage-Specific Inhibitors of Vaccinia Orthopoxvirus: Venus Reporter Primary qHTS | Vaccinia virus Venus reporter expression, fluorescence | Potency, µM (highest dose often 36.5 µM), for inactives: top-dose activity change, negative = inhibition, usual class: inhibitors | 330,000 compounds, 0.46% hits; calls by dose curve; tested in A549 cells; further: potency means the concentration at half of the fitted maximal effect; nearly all actives have a fitted effect of over 30% in size
* hit, by the source's call; i = inactive; u = inconclusive; x = no result given; ! = not active in a repeat; [ ] = remark or other dose. Unless noted, the call rests on the fitted dose curve; in most records, active means well fitted curve in the direction sought with a large enough effect; inconclusive means small, poorly fitted or top-dose-only effect, or another doubt; inactive means no such curve, though single readings can be large; an effect the other way counts as inactive or inconclusive. On the % scale 0 is the no-effect control and ±100 the full control effect.

SMILES	HCMV inh	TbPYK inhibitor	Vaccinia mCherry	LmPK inhibitor	VACV Venus inh
O=C(NC(=S)NC1CCS(=O)(=O)C1)c1ccccc1 (stereo not given)	-29	10%	x	0%	x
CC(/C=N/N1CCN(Cc2ccccc2)CC1)=C\c1ccccc1	-104*	4%	-19%	-1%	-2%
CC(=O)Nc1cccc(-c2ccnc3c2CC(C(=O)NCC2CCOCC2)O3)c1 (stereo not given)	8	2%	1%	x	-2%
COc1ccc(-c2oc3cc(O)c(OC)c(O)c3c(=O)c2OC)cc1O	-62*	-4%	u	x	u
COc1ccccc1CNC(=O)c1ccc(-c2ccccc2C(F)(F)F)o1	32	-1%	11µM*	3%	u
Nc1c(C(=O)Nc2ccc(Cl)cc2)sc2nc3c(cc12)N1CCC3CC1	-86*	-2%	-25%	x	-29%
CCOc1ccc(-c2n[nH]c(=S)n2Cc2ccccc2)cc1	-22	u	x	u	x
Cc1[nH]n(-c2ccccc2)c(=O)c1C(=O)c1ccc([N+](=O)[O-])cc1	-8	3%	i	16%	5%
CCN1CCC(N(Cc2ccc3c(c2)OCO3)C(=O)Nc2cc(Cl)ccc2C(=O)OC)CC1	-80*	-3%	-21%	x	u
CC(C)c1cc(-c2nc(-c3ccc(Cl)cc3)no2)n[nH]1	-68*	1%	-15%	x	-21%
O=C(O)C1=CCC=CC1C(=O)O (stereo not given)	10	0%	i	x	-2%
COc1cccc(C(=O)NCC2(c3ccccc3)CCCC2)c1	1	1%	1%	8%	-8%
Cc1ccn2c(NC3CCCCC3)c(-c3cccc(SC4CCCCC4)c3)nc2c1	-25	-10%	u	x	u
COc1ccc(CN2CCC(N(CCc3ccccc3)Cc3ccccc3)CC2)c(OC)c1	-99*	-11%	-17%	2%	-23%
c1ccc2[nH]c(-c3cscn3)nc2c1	-90*	-6%	-4%	u	-20%
CCCCc1ccc(NC(=O)CSc2nnc(CNC(=O)c3ccco3)o2)cc1	-15	0%	x	3%	x
CC1CCN(CC(=O)Nc2cccc(Cl)c2)CC1	22	0%	-8%	-2%	-6%
COc1ccc(S(=O)(=O)N(CCc2ccccc2)CC(=O)Nc2cc(Cl)ccc2C)cc1	-1	2%	-20%	x	-2%
CCOC(=O)N1CCN(C(=O)C2CCN(C(=O)c3ccccc3C)CC2)CC1	0	7.9µM*	-11%	x	-4%
CC1CC2(C)Oc3ccccc3CC2C(C)C1CNCCCN(C)C (stereo not given)	-99*	-5%	u	1%	14µM*
O=C(Nc1cccc(C(F)(F)F)c1)c1ccc2snnc2c1	-20	0%	-1%	x	-1%
CN(C)CCNC(=O)c1cc(Sc2ccc(F)cc2)nc2ccccc12	x	x	x	6%	x
CC(C)CN(C(=O)COC(=O)c1cnccn1)c1c(N)n(Cc2ccccc2)c(=O)[nH]c1=O	-34	-1%	i	x	-2%
CCCN1CCN(CCCNC(=O)c2cc3c(s2)-c2c(C)cccc2OC3)CC1	-70*!	2%	-24%	2%	-27%
NC(=O)c1oc2ccccc2c1NC(=O)c1ccc(F)cc1	83	-8%	3%	1%	-20%
SMILES	HCMV inh	TbPYK inhibitor	Vaccinia mCherry	LmPK inhibitor	VACV Venus inh
N#Cc1ccc(NC(=O)Cn2cnc([N+](=O)[O-])c2)cc1	13	1%	i	1%	-13%
COc1cc(-c2oc3cc(O)ccc3c(=O)c2O)ccc1O	x	x	u	x	0%
COCCN1CCC(CNCc2cn[nH]c2-c2ccc(C)c(C)c2)C1 (stereo not given)	30	-7%	x	9%	x
CC(C)N1C(=O)c2ccccc2N(Cc2ccccc2)S1(=O)=O	-62*	-8%	x	-4%	x
OCCNc1ncnc2c1c(-c1ccccc1)c(-c1ccccc1)n2Cc1ccco1	-63*	-5%	1%	2%	-1%
COc1ccc(/C=C\C(=O)O[C@@H]2C(O)C(O[C@@H]3OC(C)[C@H](O[C@@H]4OCC(O[C@H]5O[C@H](CO)[C@@H](O)C(O)C5O)C(O)C4O)C(O)C3O)[C@H](OC(=O)[C@]34CCC(C)(C)C[C@@H]3C3=CCC5[C@@]6(C)CC(O)C(O[C@@H]7OC(CO)C(O)[C@H](O)[C@H]7O)[C@@](C)(C(=O)O)C6CC[C@@]5(C)[C@]3(CO)CC4)O[C@H]2C)cc1 (stereo not given in full)	x	1%	u	x	11µM*
COc1ccc(/C=N/Nc2nnc(-c3ccccc3)c(=O)[nH]2)cc1	-100*	-1%	-13%	0%	-9%
Cc1cccc(OCC(=O)NC(C)C(=O)N/N=C/c2c(OCc3ccccc3)ccc3ccccc23)c1 (stereo not given)	-74*	7%	x	-5%	x
CC1CCN(S(=O)(=O)N2CCC(C(=O)NCc3cccs3)CC2)CC1	32	0%	-22%	4%	-17%
COc1cc(C(=O)O/N=C2\C=CC(=O)C(C)=C2)cc(OC)c1OC	-27	-8%	x	-5%	x
CC(=O)c1cccc(NC(=O)C(OC(=O)c2ccccc2NS(=O)(=O)c2cccs2)c2ccccc2)c1 (stereo not given)	-75*	-15%	i	6%	-13%
Nc1c(N2CCN(c3ccccc3)CC2)c2ccccc2oc1=O	-100*	-11%	x	-1%	x
O=C(O)c1ccc(CSCc2ccccc2)o1	-85*	8%	-14%	x	2%
CCc1sc(N(C(=O)Cc2ccccc2)c2ccc(F)cc2)nc1-c1ccccc1	-15	-3%	x	7%	-26%
Cc1cc(NC(=O)c2ccc3c(c2)OCCO3)ccc1NC(=O)c1ccco1	-5	-10%	-15%	u	-11%
COc1cccc(NC(=O)Nc2cnccn2)c1	-69*	-2%	u	-2%	1%
COc1cc2c(cc1OC)-c1c(OC)c(OC)cc3ccnc(c13)C2=O	-95*	4%	u	-3%	u
OCC1OC(n2cnc3c(/C=C(\O)c4ccccc4)ncnc32)C(O)C1O (stereo not given)	14	-6%	u	x	u
O=C(/C=C/c1ccc2c(c1)OCO2)c1c(O)n(CCc2ccccc2)c(=O)[nH]c1=O	-84*	2%	-6%	3%	2%
Cc1ccccc1N=Nc1ccc(O)c2ncccc12	-93*	-19%	3.5µM*	-1%	u
Nc1cccc2c(O)cccc12	-102*	-7%	-9%	x	-6%
Cc1ccc2c(c1)cc(C(=O)NCc1ccccc1)n2C	-71*	-15%	u	1%	-3%
O=[N+]([O-])c1ccc(/C=N/n2c(-c3cccnc3)n[nH]c2=S)cc1	16	u	-12%	4%	-5%
